Test results from PubChem BioAssay AID431 (Sanford-Burnham Center for Chemical Genomics, 2006).
Among all 63,000 compounds or so, about 1,100 (1.7%) were called active. For the sample, actives were picked, then their nearest neighbours and some compounds at random. Results with a measured potency or affinity are listed apart. A number with no mark means an inactive call.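 Rule for the calls: active = compounds whose percent cytotoxicity in the single-dose primary screen, scaled between solvent and toxic-drug controls, exceeds 50; inactive = the rest.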

assay: viability loss of HPDE-C7K cells – cell-based, fluorescence, HTS, primary screen (AID 431); settings: HPDE-C7K KRASV12 cells, Alamar Blue viability, 48 h; at 10 µM; hits give high values;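 note: 0% = DMSO solvent wells and 100% = doxorubicin-treated wells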

Point of comparison: `COc1ccc2[nH]cc(CCN(C)C)c2c1`, cytotoxicity 19.9%. Against it:
- CCCCNC(=O)c1c(N)n(CCCOC)c2nc3ccccc3nc12 — higher, 47.2%
- CCCCCn1c(N)c(C(=O)NCCN2CCOCC2)c2nc3ccccc3nc21 — lower, 6.4%
- CCOC(=O)c1c(N)n(CCN2CCCCC2)c2nc3ccccc3nc12 — lower, 1.7%
- CCCCn1c(N)c(C(=O)NCCN2CCOCC2)c2nc3ccccc3nc21 — lower, -9.3%
- CC1SC2(CN3CCC2CC3)NC1=O (stereo not given) — lower, -32%
- O=P(OCC(F)(F)C(F)F)(N1CCOCC1)N1CCOCC1 — lower, -6.6%
- C=CCn1c(O)c(C(C)=NCCN2CCOCC2)c(=O)[nH]c1=O — lower, 3.7%
- NCCc1c[nH]c2ccc(F)cc12 — lower, -7.8%
- Nc1c(C(=O)NCCN2CCOCC2)c2nc3ccccc3nc2n1Cc1ccco1 — higher, 20.7%
- CC(C)OC(=O)c1c(N)n(Cc2ccco2)c2nc3ccccc3nc12 — lower, -9%
- COc1ccc(Cn2c(N)c(C(=O)NCc3ccco3)c3nc4ccccc4nc32)cc1OC — lower, 3.1%
- COCCOC(=O)c1c(N)n(Cc2ccco2)c2nc3ccccc3nc12 — lower, 15.2%
- COCCOC(=O)c1c(N)n(Cc2ccc(OC)cc2)c2nc3ccccc3nc12 — lower, -9.2%
- CCOC(=O)c1c(N)n(Cc2ccco2)c2nc3ccccc3nc12 — lower, -13.8%
- O=P(C(c1ccc2c(c1)OCO2)N1CCOCC1)(N1CCOCC1)N1CCOCC1 (stereo not given) — lower, -15.1%
- CN=C(SCc1cc2c(cc1Cl)OCO2)c1c(O)n(C)c(=O)n(C)c1=O — lower, -13.4%
- CCCNS(=O)(=O)c1ccc(OCC(=O)N2CCN(Cc3ccccc3)CC2)cc1 — lower, 8%
- CCOc1ccc(-n2c(CC)nc3ccccc3c2=O)cc1 — lower, 1.5%
- CN(C)CCc1nc2ccccc2c(=O)n1-c1ccccc1 — lower, 11.7%
- Cc1ccc2c(c1)C(c1ccccc1)NCC(=O)N2 (stereo not given) — lower, 2.7%
- CCC(=NCCC1=CCCCC1)c1c(O)[nH]c(=O)[nH]c1=O — higher, 22.3%
- O=C(c1csc2c1CCCCC2)N1CCC2(CC1)OCCO2 — lower, -9.8%
- Cc1nc2c(-c3ccc(F)cc3)c(C)nn2c(C)c1CCC(=O)N1CCC2(CC1)OCCO2 — lower, 9.4%
- CCCCn1c(N)c(C(=O)OCC2CCCO2)c2nc3ccccc3nc21 (stereo not given) — higher, 34.2%
- CC(C)CCOC(=O)c1c(N)n(CC2CCCO2)c2nc3ccccc3nc12 (stereo not given) — higher, 26.1%
- CCOC(=O)c1cccc([P+](=O)O)c1 — lower, 7.5%
- CC(C)[C@H]1C(=O)N2CCC[C@H]2[C@]2(O)O[C@](NC(=O)[C@@H]3C=C4c5cccc6[nH]cc(c56)C[C@H]4N(C)C3)(C(C)C)C(=O)N12 — lower, -1.3%
- CC(C)[C@@]1(NC(=O)[C@@H]2C=C3c4cccc5[nH]cc(c45)C[C@H]3N(C)C2)O[C@@]2(O)[C@@H]3CCCN3C(=O)[C@H](Cc3ccccc3)N2C1=O — higher, 29.5%
- Cc1ccc2c(c1)CC1(CN2C)C(=O)NC(=O)N(c2ccccc2C)C1=O (stereo not given) — lower, 8.7%
- COC(=O)C(O)(c1ccc2c(c1)CCCN2)C(F)(F)F (stereo not given) — lower, -24.5%
- Cc1ccc(CN2CCN(C)CC2)c(C)c1 — lower, 14.3%
- Cc1ccc(S(=O)(=O)N2CN3CCN(C3)C2)cc1 — lower, 11.8%
- Cc1ccc(CN2CC3CC(C2)c2cccc(=O)n2C3)cc1 (stereo not given) — lower, -9.1%
- Cn1c(O)c(C=NCCOc2ccc(Cl)cc2)c(=O)n(C)c1=O — lower, -12.3%
- CCc1nc2ccccc2c(=O)n1-c1cccc(OC)c1 — lower, -14%
- O=c1c2ccccc2nc(-c2cccs2)n1-c1cnccn1 — lower, 15.2%
- O=P1(NC2CCCC2)COc2ccccc2OC1 — lower, -11.9%
- COc1ccc(-n2c(SC)nc3ccccc3c2=O)cc1 — lower, -4.7%
- CSC(=Nc1ccccc1)c1c(O)n(C)c(=O)n(C)c1=O — lower, 5.2%
- CC(=NCc1ccc(F)cc1)c1c(O)n(C)c(=O)n(C)c1=O — higher, 37.8%
- COc1ccc(C2SCC(=O)Nc3c2c(=O)[nH]n3C2CCCCC2)cc1 (stereo not given) — lower, -1.2%
- CCOc1ccc(C2SCC(=O)Nc3c2c(=O)[nH]n3C2CCCCCC2)cc1 (stereo not given) — lower, -11.1%
- C=CCN1C(=O)C2(C(C(=O)OCC)=C(N)Oc3ccccc32)C2=C1CCCC2=O (stereo not given) — lower, -6.6%
- CCc1nc(N2CCNCC2)c(C#N)c2c1CSC(C)(C)C2 — higher, 31.9%
- O=C(C(Cc1ccccc1)NS(=O)(=O)c1ccc(F)cc1)N1CCC2(CC1)OCCO2 (stereo not given) — lower, 10.2%
- CCN(CC)C(=O)c1ccc(NC(=O)Cn2nc(C)c3ccccc3c2=O)cc1 — lower, -7.8%
- O=C(Nc1ccc(OC(=O)N2CCCC2)cc1)N1CCOCC1 — lower, -8.6%
- CC(C)C(=O)N1CCN(CCN=Cc2c(O)n(C)c(=O)n(C)c2=O)CC1 — lower, 0.5%
- c1cc2n(c1)-c1c(ccc3c1OCO3)CNC2c1ccc2c(c1)OCO2 (stereo not given) — higher, 27.4%
- COc1ccc(C2NCc3ccc4c(c3-n3cccc32)OCO4)cc1OC (stereo not given) — lower, 3.2%
- O=P(/C(=N/O)N1CCCCC1)(N1CCOCC1)N1CCOCC1 — lower, -3.8%
- O=C1CN=C(c2ccccc2)c2oc3ccc(Br)cc3c2N1 — lower, -15.6%
- O=C(NCC(c1cccnc1)N1CCOCC1)Oc1ccccc1 (stereo not given) — lower, 2.6%
- C=Cn1ccnc1P(=S)(c1c(C)nn(-c2ccccc2)c1C)c1nccn1C=C — lower, 8.8%
- O=c1[nH]c(=O)n(Cc2ccccc2)c(O)c1C=NCCN1CCNCC1 — lower, -15%
- O=c1[nH]c(=O)n(C2CCCCCC2)c(O)c1C=NCCCN1CCOCC1 — lower, -13.6%
- CCCCn1c(O)c(C(CC)=Nc2cccc(C(=O)O)c2)c(=O)[nH]c1=O — lower, -13.6%
- CC(=NCCCN1CCCCC1)c1c(O)n(Cc2ccccc2)c(=O)[nH]c1=O — lower, 9.4%
- CCOC(=O)c1ccc(N2C(=O)CC(N3CCC(C#N)(c4ccccc4)CC3)C2=O)cc1 (stereo not given) — lower, -11.3%
- CCCCCn1c(=O)c(C(=O)NCc2ccncc2)c(O)c2ccccc21 — higher, 33.3%
- CCCCCCn1c(=O)c(C(=O)Nc2ccncc2)c(O)c2ccccc21 — higher, 46.4%
- CCCCCn1c(=O)c(C(=O)NCc2ccccn2)c(O)c2ccccc21 — lower, 8.3%
- CCCCn1c(=O)c(C(=O)Nc2ccccc2S(N)(=O)=O)c(O)c2ccccc21 — lower, -11.7%
- CCCCn1c(O)c(C=NCCCN(CC)CC)c(=O)[nH]c1=O — lower, 6.9%
- CSc1nnc(C2CCNCC2)n1C — lower, -11.4%
- O=C1NC(=O)C(CCc2ccncc2)(C2CCCCC2)C(=O)N1 — lower, -0.4%
- COC(=O)c1ccc(COc2cc(C)cc3oc(=O)c4c(c23)CCCC4)o1 — lower, 4.3%
- CC(=O)CC(C)(C)n1c[n+](C)nn1 — lower, 18.4%
- Cc1ccc2c(c1)C1CN(C)CCC1N2C(=O)c1ccco1 (stereo not given) — lower, 2.2%
- c1ccc2c(CCNCc3ccc4c(c3)OCO4)c[nH]c2c1 — higher, 23.6%
- CC(C)CC1C(C#N)=C(N)Oc2c1c(=O)oc1ccccc21 (stereo not given) — lower, 8.9%
- Cc1ccc2c(c1)CC1(CN2C)C(=O)NC(=O)N(CCC2=CCCCC2)C1=O (stereo not given) — lower, 5.2%
- O=C1NC(=O)C2(Cc3ccccc3N3CCCC32)C(=O)N1c1ccccc1 (stereo not given) — lower, -2.3%
- OC1(c2ccccc2F)CC2CCC(C1)N2CCN1CCOCC1 (stereo not given) — lower, -1.8%
- Cc1oc(-c2ccc(Cl)cc2)nc1CS(=O)CC(=O)N1CCC2(CC1)OCCO2 (stereo not given) — lower, -19.8%

With `COc1ccc(CCNC(=O)c2c(N)n(CCN3CCOCC3)c3nc4ccccc4nc23)cc1` the cytotoxicity was 76.9% (active).
For `CCCCCCn1c(N)c(C(=O)NCCN2CCOCC2)c2nc3ccccc3nc21`, the cytotoxicity was 86.3% (active).
For `CCCCc1ccc2[nH]cc(CCN)c2c1`, the cytotoxicity was 89.6% (active).
In the case of `Nc1c(C(=O)NCc2ccco2)c2nc3ccccc3nc2n1Cc1ccc(F)cc1`, the cytotoxicity is reported as 95.8% (active).
With `COc1ccc(Cn2c(N)c(C(=O)NCc3ccco3)c3nc4ccccc4nc32)cc1` the cytotoxicity was 75.2% (active).
For `CC(C)(C)OC(=O)c1c(N)n(Cc2ccco2)c2nc3ccccc3nc12`, the cytotoxicity was 56.1% (active).
For `O=c1c2ccccc2nc(CSc2ncnc3nc[nH]c23)n1-c1ccccc1`, the cytotoxicity was 64.8% (active).
For `CC(C)CCn1c(N)c(C(=O)OCC2CCCO2)c2nc3ccccc3nc21` (stereo not given), the cytotoxicity was 51.5% (active).
For `CC(C)[C@@]1(NC(=O)[C@@H]2C[C@@H]3c4cccc5[nH]cc(c45)C[C@H]3N(C)C2)O[C@@]2(O)[C@@H]3CCCN3C(=O)[C@H](Cc3ccccc3)N2C1=O`, the cytotoxicity was 77.9% (active).
In the case of `CCn1nc(-c2ccccc2)nc2c(=O)n(C)c(=O)nc1-2`, the cytotoxicity is reported as 123% (active).
For `CCn1nc(-c2cccs2)nc2c(=O)n(C)c(=O)nc1-2`, the cytotoxicity was 127% (active).
With `COc1ccc(C2SCC(=O)Nc3c2c(=O)[nH]n3C2CCCCCC2)cc1` (stereo not given) the cytotoxicity was 80.4% (active).
In the case of `CCCCc1nc(N2CCNCC2)c(C#N)c2c1CSC(C)(C)C2`, the cytotoxicity is reported as 71.5% (active).
With `COc1ccc(C2NCc3ccc4c(c3-n3cccc32)OCO4)cc1O` (stereo not given) the cytotoxicity was 59.8% (active).
For `COc1cccc(OC)c1C1=NCC(=O)Nc2c1oc1ccc(Br)cc21`, the cytotoxicity was 56.7% (active).
In the case of `O=c1c(C=NCCN2CCNCC2)c(O)n(C2CCCCC2)c(=O)n1C1CCCCC1`, the cytotoxicity is reported as 95.1% (active).
With `CCCCCn1c(=O)c(C(=O)Nc2ccncc2)c(O)c2ccccc21` the cytotoxicity was 73.1% (active).
In the case of `CCCCn1c(=O)c(C(=O)Nc2cnccn2)c(O)c2ccccc21`, the cytotoxicity is reported as 51.5% (active).
In the case of `C[C@@]1(CO)[C@H](O)CC[C@@]2(C)[C@H]1CC[C@H]1C[C@@H]3C[C@@]12CC[C@]3(O)CO`, the cytotoxicity is reported as 69.7% (active).
